Most compounds without a hit are left out; they make up all but 19% or so of the library.
Pf growth 48h – inhibits P. falciparum growth in the first generation, 48 h; P. falciparum luciferase growth in erythrocytes, 48 h; Potency, µM (doses to about 28.7 µM), for inactives: at the top dose activity change, negative = inhibition, usual class: inhibitors; hit rate 5.9% among 310,000; AID 504832; also: potency is read from the fitted curve at half-maximal effect; % is scaled to controls: 0 for no effect and ±100 for the full control effect
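Cell-based growth assay: transgenic P. falciparum expressing firefly luciferase, cultured in red cells within RPMI 1640 containing 0.5% w/v Albumax, 24 mM bicarbonate and gentamycin. A drop in luciferase activity indicates inhibition.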
Pf growth 96h – inhibits malaria parasite growth, 96 h. P. falciparum luciferase reporter growth, 96 h. Potency, µM (series often up to 28.7 µM), inactives show top-dose activity change, negative = inhibition, hits mostly inhibitors. hit rate 6.9% among 320,000. AID 504834; also: potency is read from the fitted curve at half-maximal effect; % is scaled to controls: 0 for no effect and ±100 for the full control effect
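Cell-based qHTS: luciferase-tagged P. falciparum in erythrocytes (2% hematocrit, 0.05% parasitemia final) incubated with compounds for 96 hours, 37 C, 5% CO2; luciferase detection reagent then added and luminescence measured.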
LASV entry inh – inhibitors of Lassa virus binding or cell entry | Lassa virus pseudotype entry inhibition, cell reporter | Potency, µM (doses to about 37.9 µM), for the others: at the top dose activity change, negative = inhibition, usual class: inhibitors | hit rate 1.2% among 300,000 | AID 540256; calls by dose curve; tested in HEK293 cells; also: potency is read from the fitted curve at half-maximal effect; % is scaled to controls: 0 for no effect and ±100 for the full control effect; nearly all actives have a fitted effect of over 50% in size
CHX counter – counter-screen for Shiga toxin inhibitors: cycloheximide protein synthesis inhibition | cell reporter, cycloheximide protein synthesis inhibition counterscreen | max response, % | hit rate 12% among 300,000 | AID 2314; in the data active = max response mostly above about 13%, no sharp cut-off; inactive = mostly below about 14%; also: read at 38.3 µM for the half of the compounds with a filed dose; 0% is about no effect
Marburg entry inh – blocks Marburg virus binding to or entry into cells | Marburg virus pseudotyped entry inhibition, cell reporter | Potency, µM (top dose mostly 37.8 µM), inactives show at the top dose activity change, negative = inhibition, hits mostly inhibitors | hit rate 1.8% among 300,000; calls by dose curve; tested in HEK293 cells; also: potency is read from the fitted curve at half-maximal effect; % is scaled to controls: 0 for no effect and ±100 for the full control effect
Shiga inhibitor – Shiga toxin inhibition; Vero cells, Shiga toxin protein synthesis inhibition reporter; inhibition, % at 38.7 µM; hit rate 9.2% among 290,000; in the data active = inhibition mostly above about 28%, no sharp cut-off; inactive = mostly below about 43%; also: 0% is about no effect
Active calls of the source: *; i = inactive; ? = inconclusive; · = not tested or not shown; + = active, no number; [ ] = remark or other dose. Unless noted, calls follow the shape of the dose curve; as a rule, active = well fitted inhibition curve with a large enough effect; inconclusive = small, poorly fitted or top-dose-only effect, or another doubt; inactive = no such curve, though single readings can be large or run the other way.

SMILES | Pf growth 48h | Pf growth 96h | LASV entry inh | CHX counter | Marburg entry inh | Shiga inhibitor
Cc1onc(-c2c(Cl)cccc2Cl)c1COC(=O)c1ccc([N+](=O)[O-])cc1 | ? | ? | -2% | 1 | -18%[14.2 µM] | -13
O=C(c1ccc(Cl)cc1)C1CCN(C(=O)N2CCOCC2)CC1 | -3% | ? | -19%[14.3 µM] | -2 | -17% | -15
NC1CCN(c2c(F)cc3c(=O)c(C(=O)O)cn(C4CC4)c3c2Cl)C1 (configuration not stated) | 5.9µM* | 0.74µM* | · | -2 | · | -19
CCCCOP(=O)(OCCCC)C(O)c1ccc(N(C)C)cc1 (configuration not stated) | 3% | 20% | -11%[46.1 µM] | -1 | -3%[46.1 µM] | 26
C=C1C(C(=O)Nc2ccccc2)C1C(=O)Nc1ccccc1 (configuration not stated) | 0% | -1% | · | -1 | · | -8
CS(=O)(=O)N(CC(=O)NC1CC1)c1cccc(F)c1 | 3% | · | 11% | -1 | 54% | 4
CC(C)(C)NC(=O)Nc1ccc(Br)cc1 | 169% | 9% | 28% | 39* | 1% | 83*
O=c1c2c(nc3nc(CCc4ccccc4)[nH]n13)CCC2 | 0% | ? | -2% | -3 | 15% | -10
Cc1cccc(OCCn2c(=S)[nH]c3ccccc32)c1 | ? | 13µM* | -5% | 13* | 3% | 19
Cc1ccc2[nH]c(=O)c(CN(Cc3cccs3)C(=S)NCC3CCCO3)cc2c1 (configuration not stated) | 12% | ? | -19% | -2 | ? | -6
CCOC(=O)N/N=C/c1ccc(N2CCOCC2)s1 | 2.6µM* | 38% | 0% | 10 | 5% | 19
Cc1onc(-c2c(F)cccc2Cl)c1C(=O)Nc1nnc(C(F)(F)F)s1 | 33% | 10µM* | · | -3 | · | 8
Cn1ncc2c(NNC(=O)c3ccc(Cl)cc3Cl)ncnc21 | 33% | 22% | 6% | 1 | 5% | -14
CCOC(=O)C1CCN(Cc2ccc3ccccc3c2)CC1 | -1% | 13µM* | · | 1 | · | -10
C/C=C/C=N/Nc1nc(-c2ccc([N+](=O)[O-])cc2)cs1 | -5% | -26% | ? | 10 | -13% | 90*
CC(C)Oc1ccc(OCCn2c(=S)[nH]c3c(N)ncnc32)cc1 | 13% | -21% | 2% | 8 | 24% | 7
CCOc1ccc(CN2CCCC(C(=O)c3ccccc3OC)C2)cc1 (configuration not stated) | -4% | -7% | ? | -2 | 8.9µM* | -16
COc1cccc2sc(NN)nc12 | -19% | ? | 23% | 5 | -1%[46.1 µM] | -5
C=CC(=O)NC(NC(=O)C=C)c1ccccc1F | ? | 9.3µM* | -17% | -1 | -4%[46.1 µM] | 12
O=C(Nc1nc2ccccc2[nH]1)C1CC(=O)N(c2ccc3c(c2)OCCO3)C1 (configuration not stated) | 6% | 8.3µM* | 0% | 28* | -18% | 42
O=C1C=C2C=C[C@H]3C[C@]2(O1)[C@@H]1CCCCN13 | ? | ? | ? | -2 | ? | -13
Cc1oc(-c2ccc(Cl)cc2)nc1CN1CCC(C(=O)NCc2cccnc2)CC1 | -36% | 0% | 0% | 8 | -29% | 5
O=C(NC(=S)NCCc1ccccn1)c1ccccc1 | 94% | 3% | ? | 58* | -6%[46.1 µM] | 95*
CCN1CCN(C(=O)CN(c2ccc(F)cc2)S(=O)(=O)c2ccc(OC)c(OC)c2)CC1 | -21% | 6.6µM* | -2% | -2 | 30% | -24
COc1ccc(C(=O)NCC(C)C)c(OC)c1 | ? | 9.3µM* | 4% | 12 | 1% | 15
SMILES | Pf growth 48h | Pf growth 96h | LASV entry inh | CHX counter | Marburg entry inh | Shiga inhibitor
O=C(c1ccc(OC2CCN(C/C=C/c3ccc(F)cc3)CC2)cc1)N1CCCC1 | 8.3µM* | 4.1µM* | -24%[46.1 µM] | -2 | ? | -6
COC(=O)CC(=O)CSc1nc2c(cc1C#N)CCCCC2 | 99% | · | -8% | 46* | 6% | 105*
COc1ccc(N2C(=O)CCC(C(=O)NCc3ccccn3)C2c2ccc(OC)c(OC)c2)cc1 (configuration not stated) | 4% | 4.7µM* | -7% | -1 | -10%[46.1 µM] | -4
COC(=O)c1oc2ccc(OC)cc2c1N | 110% | 44% | 3% | 28* | 18% | 63*
Cc1ccc(-c2csc(NC(=S)NC(=O)c3ccco3)n2)cc1 | 60% | ? | -1% | -3 | 12% | -3
Cc1oc(-c2cccs2)nc1CN1CCN(Cc2ccc(F)c(F)c2)C(CCO)C1 (configuration not stated) | ? | ? | ? | -3 | ? | -10
Cc1nc2ccccc2c(N)c1C(=O)/C=C/c1ccccc1 | 5.9µM* | ? | 10µM* | -3 | ? | -10
O=C(/C=C/c1ccc(Cl)c(Cl)c1)Nc1cccnc1 | · | · | -18%[46.1 µM] | · | -14%[46.1 µM] | ·
Cc1ccc(S(=O)(=O)N(C)C)cc1NC(=O)c1c(-c2c(F)cccc2Cl)noc1C | 12µM* | ? | ? | 1 | -18%[46.1 µM] | -2
CCOc1ccc(C(=O)NCc2ccc3c(c2)OCO3)cc1 | -4% | -25% | 6%[46.1 µM] | 10 | 18%[46.1 µM] | 13
CN(C(=O)c1ccc(NC(=O)Cc2cccc(NC(=O)C3CCCN(C(=O)CCc4ccccc4)C3)c2)cc1)C1CCCC1 (configuration not stated) | 0.12µM* | ? | · | · | · | ·
O=C(COC(=O)Cc1c[nH]c2ccccc12)NC1CCS(=O)(=O)C1 (configuration not stated) | 6% | 6% | 3%[46.1 µM] | · | -3% | ·
CCOC(=O)c1c(C)n(CCN2CCN(C)CC2)c2ccc(OC)cc12 | ? | 3.7µM* | 8% | -2 | ? | -17
COC(=O)C1=C(C)N(CCc2ccc(OC)c(OC)c2)C(=O)C1 | · | · | 2% | -4 | 2% | 12
CCOc1cc2c(cc1OCC)-n1cccc1C(c1ccc(F)cc1)NC2 (configuration not stated) | ? | 20% | · | -1 | · | -14
CCC1CN(S(=O)(=O)c2cc(-c3cc(C)no3)ccc2OC)c2cc(C)ccc2O1 (configuration not stated) | 10µM* | ? | -17%[46.1 µM] | 7 | · | -8
COc1ccc(NC(=O)c2sccc2C)c([N+](=O)[O-])c1 | 42% | -2%[5.75 µM] | 21% | 32* | 3%[46.1 µM] | 87
Oc1ccc(Br)cc1CN1CCCCCCC1 | 1.7µM* | · | 0% | -1 | 20% | 4
Cc1occc1-c1n[nH]c(=S)n1-c1ccccc1 | 0% | 14% | 3% | -4 | ? | 3
COc1ccc(-c2sc(Nc3ccccc3)n[n+]2-c2ccc(F)cc2)cc1Br | ? | 7.4µM* | · | 1 | · | -6
CC(=NNC(=S)N1CC2CCC(CC2)C1)c1cnccn1 | · | · | 0.28µM* | · | ? | ·

Screening results: PubChem, National Center for Advancing Translational Sciences (NCATS)
